# Reference: the supplement of paper PMC12636033
# ± gives the standard deviation of the averaged measurements. The full ranking holds about 33,000 sequences; the median of “E-score (rank enrichment, -0.5 to 0.5)” is about -0.0068, and the highest 2% start at about 0.24. The list comes from a sample in which the highest values are over-represented; it also holds similar and randomly drawn sequences.
# Test system: muMax20 (Max(13-93) K31hArg/K57hArg, M65Nle)
# Assay: PBM 8-mer E-score (E-score (rank enrichment, -0.5 to 0.5)); higher = stronger preferential binding
# Method: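 Protein binding microarray (universal PBM chip covering all 10-mers in fixed probe flanks) with chemically synthesized human Max(13-93) bHLH-LZ analogs (not full-length Max) bearing noncanonical residues (hArg, Tha, Aib, Nle at 65) and aromatic Cys staples. Read-out per 8-mer (and its reverse complement): E-score (rank-based enrichment, -0.5 to 0.5) and Z-score of median probe intensity.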
row,Sequence,PBM 8-mer E-score
1,CTGATGTA,-0.0502 ± 0.023
2,ATCTCAGC,-0.206 ± 0.11
3,CAATACCA,0.149 ± 0.042
4,GAATACCA,0.121 ± 0.025
5,TCAATCCA,0.105 ± 0.008
6,ACAAAAAT,0.241 ± 0.05
7,AAAAATGG,0.153 ± 0.002
8,ACGTGTGG,0.227 ± 0.071
9,ATTATTTG,0.212 ± 0.051
10,AATGATGT,0.0444 ± 0.087
11,ACGAGTGA,-0.0322 ± 0.14
12,GCGTGCTA,0.138 ± 0.033
13,ACATCACT,0.245 ± 0.095
14,CAGATGTA,0.138 ± 0.011
15,AATAACAA,0.271 ± 0.0084
16,ATAGTAGG,0.0443 ± 0.12
17,CCTTTTCA,0.295 ± 0.091
18,TAATACTA,0.252 ± 0.0039
19,AGGCGACA,-0.105 ± 0.11
20,TACGTAGA,0.0117 ± 0.044
21,AAGCACGG,-0.0498 ± 0.039
22,CAAGTGGG,0.0751 ± 0.013

row,Sequence,PBM 8-mer E-score
1,AAATAACG,0.309 ± 0.086
2,GGAATCGA,-0.191 ± 0.065
3,CAAAAACG,0.111 ± 0.068
4,CCATGTGA,0.268 ± 0.088
5,GGCCCTAA,0.0586 ± 0.04
6,CCTTAAGA,0.0233 ± 0.059
7,AACGTGGT,0.285 ± 0.029
8,GGGTAATA,0.117 ± 0.078
9,AATAGGTG,0.119 ± 0.0048
10,CCAAGTGG,-0.15414 ± 2.1e-05
11,CCCACGCG,0.246 ± 0.025
12,ACGTGGCA,0.256 ± 0.033
13,TAGGATGA,-0.00288 ± 0.12
14,CAAAACGA,0.0111 ± 0.00023
15,AGTATTTA,0.222 ± 0.019
16,CATCTCAC,-0.0239 ± 0.23
17,ACATACAC,0.165 ± 0.057
18,GAAGGGCA,0.156 ± 0.0064
19,AACATGTC,0.12 ± 0.025
20,ATTACAGA,0.0555 ± 0.062
21,ACATGAAT,0.24 ± 0.04
22,ACCATTAA,0.348 ± 0.021

row,Sequence,PBM 8-mer E-score
1,ACCAGTTG,-0.0933 ± 0.12
2,ACAAACCC,0.11 ± 0.054
3,ATAACTAG,0.0985 ± 0.14
4,CTACAAGC,-0.0802 ± 0.066
5,ACACGCGT,0.238 ± 0.014
6,ACATACGA,0.239 ± 0.035
7,CGAGTGTC,-0.179 ± 0.053
8,CCGTGTAA,-0.147 ± 0.048
9,CCACAACA,-0.0271 ± 0.0066
10,AACAAATG,0.155 ± 0.052
11,GGCGGGAA,-0.0111 ± 0.026
12,AAATATAA,0.218 ± 0.046
13,CCAGGAAC,-0.286 ± 0.11
14,GGAATTAA,0.1996 ± 0.0018
15,AACGGCTG,-0.184 ± 0.1
16,GTATAAGA,0.138 ± 0.044
17,TCGATGAA,-0.0576 ± 0.025
18,CTCAGGAG,-0.162 ± 0.071
19,GAACTTTA,-0.157 ± 0.037
20,CTTAATAA,0.0902 ± 0.011
21,ATAGTTAG,0.0831 ± 0.052
22,CATAACAA,0.147 ± 0.03

row,Sequence,PBM 8-mer E-score
1,AACTGAAA,0.146 ± 0.092
2,ATCCTCAT,-0.11 ± 0.076
3,ACTCCAGA,-0.0288 ± 0.033
4,AGTATTCG,0.0983 ± 0.088
5,ACCCACCC,0.299 ± 0.091
6,ACTGCAAA,0.0247 ± 0.1
7,GAAGAACA,0.127 ± 0.031
8,AGTATACT,0.258 ± 0.04
9,AGATTCGG,-0.118 ± 0.032
10,GATATGTA,0.103 ± 0.057
11,GATGTGAA,0.105 ± 0.079
12,CGACAGCG,-0.213 ± 0.1
13,TGTATAAA,0.207 ± 0.0065
14,TCTGACAA,-0.0236 ± 0.026
15,CTTGTTTA,0.0457 ± 0.0082
16,CTATACGC,-0.00851 ± 0.07
17,CGCACTAG,-0.0251 ± 0.025
18,CGCAGTGC,-0.12 ± 0.2
19,GCGTGATA,0.174 ± 0.032
20,ACACTGCC,-0.0509 ± 0.054
